Results taken from PubChem BioAssay (NCATS).
The source made the active and inactive calls. How the calls were made is not given here.

These compounds were tested on HIV-1 nucleocapsid protein NCp7 (binding to TG oligonucleotide) (assay: HIV Nucleocapsid (AID 346;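 further: potency is for inhibitors that block NC binding and lower polarization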)). Settings: HIV-1 NC / fluorescein-TGTGTGTG probe, fluorescence polarization.
Procedure, shortened: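 NCp7 100 nM + fluorescein TG4xF 10 nM; Hepes pH 7.5/250mM NaCl/1uM ZnCl2/0.004% PEG 20000; 1 hr RT; FP, 45 s exposure; oligo-only wells as negative control.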
Potency means the concentration at half of the fitted maximal effect.

SMILES | Potency
Cc1cnc(CNc2ccnc(-c3c(C)noc3C)n2)cn1 | > 20 µM (inactive)
c1ccc(Nc2nc(-c3cccnc3)nc3ccccc23)cc1 | > 20 µM (inactive)
COc1ccc2[nH]cc(CCNc3cc(-c4ccccc4C(F)(F)F)ncn3)c2c1 | > 20 µM (inactive)
O=S(=O)(c1ccccc1)N1CCC2(CCCN(Cc3ccccc3)C2)CC1 | > 20 µM (inactive)
COc1ccc(NC(=O)N2CC[C@@]3(CCCNC3)C2)cc1 | > 20 µM (inactive)
CN(C)C(=O)c1ccc(-c2ccc3ncnc(NC4CC4)c3c2)cc1 | > 20 µM (inactive)
COc1ccccc1CN1CCC2(CCNCC2)CC1 | > 20 µM (inactive)
CC(=O)N1CCC2(CCCN(c3ccc(-c4ccccc4)cc3)C2)CC1 | > 20 µM (inactive)
Cc1cnc(CNc2ncnc3ccc(-c4cccc(C#N)c4)cc23)cn1 | > 20 µM (inactive)
CN(Cc1ccco1)c1ccnc(-c2cccc(C#N)c2)n1 | > 20 µM (inactive)
Clc1ccccc1-c1ccc2ncnc(NCc3cccnc3)c2c1 | > 20 µM (inactive)
CC(=O)N1CCC2(CC1)CCN(c1cccc(-c3ccccc3)c1)CC2 | > 20 µM (inactive)
COc1cccc(-c2ccc3ncnc(Nc4ccccc4)c3c2)c1 | > 20 µM (inactive)
CN(C)c1ncnc2ccc(-c3ccoc3)cc12 | > 20 µM (inactive)
COC(=O)N1CCC2(CCCN(Cc3ccccc3)C2)CC1 | > 20 µM (inactive)
CCNc1ncc2nc(-c3cc(F)cc(F)c3)c(=O)n(C[C@H]3CCCO3)c2n1 | > 20 µM (inactive)
CN1CCN(c2ncc3nc(-c4cccs4)c(=O)n(-c4ccccc4)c3n2)CC1 | 16.7 µM (inactive)
Clc1ccccc1-c1nc(NCCN2CCOCC2)c2ccccc2n1 | > 20 µM (inactive)
COc1ccc(C(=O)N2CCC3(CCN(Cc4ccncc4)CC3)CC2)cc1 | > 20 µM (inactive)
c1cn(-c2ncnc3ccc(-c4ccoc4)cc23)cn1 | > 20 µM (inactive)

SMILES | Potency
O=C(c1ccco1)N1CCC2(CC1)CN(c1ccccn1)C2 | > 20 µM (inactive)
COc1ccc(C(=O)N2CCC3(CC2)CN(c2ccccc2)C3)cc1 | > 20 µM (inactive)
CN(C)Cc1ccccc1-c1cncnc1NC1CC1 | > 20 µM (inactive)
N#Cc1cccc(NC(=O)N2CCCC3(CCN(S(=O)(=O)c4ccccc4)CC3)C2)c1 | > 20 µM (inactive)
COc1ncc2ncc(=O)n(CCc3ccccc3)c2n1 | > 20 µM (inactive)
COc1ccccc1-c1cc(Nc2ccn[nH]2)ncn1 | > 20 µM (inactive)
COc1cccc(Cn2c(=O)c(CCc3ccccc3)nc3cnc(N4CCN(C)CC4)nc32)c1 | > 4 µM (inactive)
COc1ccccc1-c1nc(N2CCOCC2)c2ccccc2n1 | > 20 µM (inactive)
COc1ccc2[nH]cc(CCNc3ncncc3-c3cccc(C#N)c3)c2c1 | > 20 µM (inactive)
COc1ccc(-c2nc3cnc(N4CCN(C)CC4)nc3n(Cc3cccs3)c2=O)cc1 | > 4 µM (inactive)
Cc1cnc(CNc2ccnc(-c3ccc(C(=O)N(C)C)cc3)n2)cn1 | > 20 µM (inactive)
CS(=O)(=O)N1CCC2(CC1)CN(Cc1ccc(C#N)cc1)C2 | > 20 µM (inactive)
COc1ccc(-c2nc3cnc(Oc4cccc(Cl)c4)nc3n(CCC#N)c2=O)cc1 | > 20 µM (inactive)
COc1cccc(Nc2ncc3nc(-c4ccccc4)c(=O)n(C)c3n2)c1 | > 20 µM (inactive)
O=c1c(-c2ccc(F)cc2)nc2cncnc2n1Cc1ccc(F)cc1 | > 20 µM (inactive)
COc1ccc(NC(=O)N2CCC3(CC2)CCN(C(=O)c2cnccn2)CC3)cc1 | > 20 µM (inactive)
Cc1cccc(CNc2ccnc(-c3cccc(C#N)c3)n2)c1 | > 20 µM (inactive)
CC(C)CN1CC2(CCN(C(=O)c3cnccn3)CC2)C1 | > 20 µM (inactive)
Cc1cnc(CNc2nc(-c3ccc4c(c3)OCO4)nc3ccccc23)cn1 | > 20 µM (inactive)
COc1ncc2ncc(=O)n(CCC#N)c2n1 | > 20 µM (inactive)
